Source: PubChem
Only some compounds are listed: those with a hit (about 3.4% of all), similar ones and a draw of the others.
GPR151 ag = activators of human GPR151, primary screen, cell-based, PathHunter beta-arrestin, luminescence | G-protein coupled receptor 151 (Homo sapiens), Q8TDV0 | PathHunter beta-arrestin GPR151 cells | activation, % at 11.2 µM | 650,000 tested, 1% active | AID 1508602, 2020; in the data active = activation above about 4.9%;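 note: 0% = median of compound wells and 100% = cells with positive control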
MITF inh = MITF inhibitors, primary screen, biochemical, AlphaScreen, human; Microphthalmia-associated transcription factor (Homo sapiens), O75030; AlphaScreen MITF homodimerization, bead proximity signal; inhibition, % at 2.6 µM; 650,000 tested, 0.91% active; AID 1259374, 2018; in the data active = inhibition above about 50%;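 note: 0% = vehicle wells with protein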
FBW7 activator = FBW7 E3 ligase activators, primary screen, biochemical, AlphaScreen, human; 650,000 tested, 0.13% active; AlphaScreen FBW7–phospho-cyclin E peptide binding, activator screen; AID 1259310, 2017; F-box/WD repeat-containing protein 7 (Homo sapiens), Q969H0; normalized activity (activation), % at 26.1 µM; in the data active = normalized activity above about 1.9%;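 note: purified mutant Fbw7 with reduced substrate affinity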
TEAD-YAP block = TEAD-YAP interaction inhibition, primary screen, TEAD-YAP interaction inhibitor project, luminescence, HEK-TIYL cells | TEAD-Gal4/YAP UAS-luciferase luminescence | inhibition, % at 9.12 µM | 640,000 tested, 1.4% active | AID 1259422, 2018; in the data active = inhibition above about 32%;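 note: 0% = median of test compound wells and 100% = reference inhibitor wells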
GPR151 conf act = GPR151 activators, triplicate retest, confirmation, cell-based, PathHunter beta-arrestin, luminescence; shares compounds with GPR151 ag; GPR151 PathHunter beta-arrestin cells, 90 min; % of EA-reagent control over plate median; activation, % at 11.2 µM; 6,700 tested, under 10 active;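 active = mean percent activation across replicates above the confirmation screen cutoff of 4.91%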
GPR119 counter = GPR119 activators in beta-arrestin cells, counter-screen for GPR151 activator project, cell-based, PathHunter beta-arrestin, luminescence, triplicate; 90 min; 0 = compound-well median, 100 = enzyme-acceptor control; shares compounds with GPR151 ag; AID 1508611, 2020; 6,700 tested, 0.3% active; activation, % at 11.2 µM;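 active = mean percent activation in the counterscreen above 29.09%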;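 note: counterscreen on off-target GPR119 to flag nonselective hits from the GPR151 activator screen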
Starred values were filed as active, the others as inactive; x = no result given; ! = not confirmed by another sample.

SMILES	GPR151 ag	MITF inh	FBW7 activator	TEAD-YAP block	GPR151 conf act	GPR119 counter
Cn1c(=O)c2ncn(CC(=O)NN=Cc3c[nH]c4ccccc34)c2n(C)c1=O	-1	12	0	8	x	x
CS(=O)(=O)N(CC(=O)N1CCCC1)c1ccc2c(c1)OCCO2	9.5*	6	0	9	-1	-10
COc1cccc(CC(=O)N2CCC3(CC2)OCc2ccccc2O3)c1OC	0	8	0	5	x	x
O=c1cc(-c2ccccc2[N+](=O)[O-])nc(-c2ccco2)o1	7.3*	-4	0	-1	0	-2
CCOC(=O)C1C(=O)CC(C)(O)C(C(=O)OCC)C1c1ccc2c(c1)OCO2 (stereo unspecified)	5.1*	-2	0	-3	-1	-6
COc1cc(NC(=O)CS(=O)(=O)c2ccc(C)cc2)cc(OC)c1OC	6.0*	13	0	2	0	-9
CCCc1cc(=O)n2[nH]c(-c3ccccc3)nc2n1	0	-7	0	0	x	x
CCOC(=O)c1c(NC(=O)c2nn3c(C(F)(F)F)cc(-c4ccco4)nc3c2Br)sc2c1CCC(C)C2 (stereo unspecified)	-2	-2	0	9	x	x
CC(=O)c1ccc(NC(=S)Nc2ccc(F)c(F)c2)cc1	2	9	0	10	x	x
Cn1c(=O)oc2cc(S(=O)(=O)NCCN3CCN(c4ccccc4F)CC3)ccc21	0	14	0	1	x	x
CCOC(=O)c1c(C)[nH]c(NC(=O)Nc2ccc(OCC)cc2)c1C	6.0*	-6	0	3	1	4
CCCNC(=O)c1cc(NCC)nc2ccccc12	5.2*	-5	0	-5	1	-1
CCCNC(CC(=O)Nc1ccc(OC)cc1)C(=O)O (stereo unspecified)	1	-4	0	-2	x	x
CC1CCCN(c2nc3c(c(=O)[nH]2)CCN(CC2CCC=CO2)C3)C1 (stereo unspecified)	9.5*	-2	1	-4	1	7
COc1ccc(NS(=O)(=O)c2ccc(-c3ccc(S(=O)(=O)Nc4ccc(OC)cc4OC)cc3)cc2)c(OC)c1	-1	11	0	-9	x	x
CCCCC/C=C\C=C1\C(=O)CC[C@@H]1C/C=C\CCCC(=O)O	1	-12	x	x	x	x
CCN(CC)c1nc(Nc2ccc(NC(C)=O)cc2)nc(N2CCCC2CO)n1 (stereo unspecified)	-2	-9	0	10	x	x
O=C(CCl)N1CCCc2ccccc21	11*	-5	-1	17	0	2
COC(=O)C1CCN(C(=O)/C(=C\c2ccccc2)c2ccccc2)CC1	1	-2	0	0	x	x
CC(C)NCCOc1ccc(Cl)cc1Br	-2	2	0	-7	x	x
Cc1cccn2c(CN3CCOCC3)c(C(=O)N3CCCCC3)nc12	0	8	0	-13	x	x
O=C(Nc1cccc(S(=O)(=O)NCc2ccco2)c1)c1cc(F)c(F)c(F)c1F	4.9*	-6	0	8	0	4
O=[N+]([O-])c1ccc(-c2cn3cc(Cl)ccc3n2)cc1	1	3	0	-77	x	x
COc1ccccc1/C=C1/NC(=O)N(c2cccc(Cl)c2)C1=O	-1	18	0	-6	x	x
CC1(C)C2CCC1(C)C(Nc1ccc(N)c([N+](=O)[O-])c1)(S(=O)(=O)O)C2[n+]1ccccc1 (stereo unspecified)	5.6*	4	0	0	-1	-8
SMILES	GPR151 ag	MITF inh	FBW7 activator	TEAD-YAP block	GPR151 conf act	GPR119 counter
Cc1ccc(/C(N)=N/OC(=O)COc2ccc(Br)cc2)cc1	8.5*	1	0	-4	0	7
Cn1c(=O)c2c(SCC(=O)O)nc(-c3ccccc3Cl)nc2n(C)c1=O	4.9*	-3	0	-2	-1	0
CC(=O)c1cccc(NC(=O)c2ccoc2C)c1	5.9*	-4	0	4	-1	-9
O=C(CCc1ccccc1)NC(c1ccc2c(c1)OCO2)c1c(O)ccc2ccccc12 (stereo unspecified)	-1	-3	0	-1	x	x
COCCC(=O)Nc1ccc2c(c1)CN(S(=O)(=O)N1CCCC1)CC2	7.5*	3	0	1	0	0
O=C(N[C@@H](Cc1ccccc1)C(=O)O)c1ccc(Cl)cc1Cl	5.0*	11	0	1	0	2
Cc1ccccc1-c1nc(-c2ccc(Cl)cc2)no1	5.1*	1	0	-11	0	-4
CCOC(=O)c1ccc(-n2c(C)cn3c4c(=O)n(CCC(C)C)c(=O)n(C)c4nc23)cc1	5.1*	1	0	10	0	5
O=C1N[C@@H](COCc2ccccc2)C(=O)N2CCN(C(=O)Oc3ccc(Cl)cc3)C[C@H]12	2	-7	0	2	x	x
CCOc1ccc(NC(=O)C2=CCN(S(=O)(=O)c3ccccc3)CC2)cc1	5.4*	-4	0	-4	0	2
CSc1nc2ccc(NC(=O)Cn3cnc4ccccc4c3=O)cc2s1	5.9*	7	0	7	2	3
CC(=O)Nc1ccc(C2=N/C(=C/c3ccc(-c4ccc([N+](=O)[O-])cc4)o3)C(=O)O2)cc1	0	23	1	4	x	x
Cc1c(N=Cc2ccccc2)cc([N+](=O)[O-])cc1[N+](=O)[O-]	5.3*	-4	0	5	-1	-7
O=C(Nc1ccc([N+](=O)[O-])cc1Cl)c1ccccc1Cl	8.1*	-18	0	-11	1	11
CCCNC(=O)CCc1nc(-c2ccccc2Cl)no1	-1	-3	0	3	x	x
O=C(NCc1ccccn1)c1cccc(OC2CCN(C3CCSCC3)CC2)c1	8.7*	1	0	5	0	6
Oc1ccc(O)cc1	5.1*!	-4	0	-27	0	-7
